Assay results from PubChem BioAssay (NCI).
This is part of a sample that, as a whole, favours compounds with a hit. Of some 79,000 tested, about 15% had one in any assay. Cut-off read from the data, not from the text of the source: active = growth inhibition above about 70%; inactive = the rest.

Key:
[1] = NCI Yeast Anticancer Drug Screen. Data for the rad50 strain (AID 155);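 note: 0% = growth of vehicle-only cultures of the same strain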; conditions: S. cerevisiae rad50 strain growth inhibition; at 50.0 µM; stronger effect = higher value
Outline: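 Readout: growth inhibition relative to vehicle-treated cultures. Compound exposure was carried out in a genetically defined yeast strain deficient in DNA damage repair.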

[2] = NCI Yeast Anticancer Drug Screen. Data for the mec2-1 strain (AID 157); conditions: S. cerevisiae mec2-1 strain, at 50.0 µM, stronger effect = higher value
Outline: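 Vehicle-treated cultures served as reference for growth inhibition of compound-exposed mec2-1 yeast.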

[3] = NCI Yeast Anticancer Drug Screen. Data for the sgs1 mgt1 strain (AID 161);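 note: 0% = growth of cultures given vehicle only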; conditions: S. cerevisiae sgs1 mgt1 strain, at 50.0 µM, stronger effect = higher value
Outline: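 Read-out: growth inhibition vs vehicle controls. Cells: mutant yeast strain deficient in DNA damage repair.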

[4] = NCI Yeast Anticancer Drug Screen. Data for the cln2 rad14 strain (AID 165);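 note: 0% = growth equal to vehicle treated cultures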; conditions: S. cerevisiae cln2 rad14 strain, at 50.0 µM, stronger effect = higher value
Outline: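 Each compound was tested on cln2 rad14 yeast. Inhibition of growth was calculated against vehicle-exposed controls.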

[5] = NCI Yeast Anticancer Drug Screen. Data for the bub3 strain (AID 167); conditions: S. cerevisiae bub3 mutant strain, at 50.0 µM, stronger effect = higher value
Outline: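 Readout: yeast growth inhibition, expressed relative to vehicle-only wells. The test organism is a mutant strain from a panel with lesions in DNA repair or checkpoint genes.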

[6] = NCI Yeast Anticancer Drug Screen. Data for the mlh1 rad18 strain (AID 175); conditions: S. cerevisiae mlh1 rad18 strain growth inhibition; at 50.0 µM; stronger effect = higher value
Outline: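 Vehicle-treated cultures served as the reference for growth inhibition in a yeast strain carrying DNA damage repair alterations exposed to each compound.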

Measured: growth inhibition

CCCC(CNC(C)=O)(c1ccccc1)C1CCCCC1 (stereo unspecified)
inactive: [1] -10.7% | [2] 6.9% | [3] 3.15% | [4] 27.9% | [5] 11.2% | [6] 16.1%

COc1cc(-c2cc(=O)c3c(O)c(OC)c(OC)c(OC)c3o2)ccc1O
inactive: [1] 23.4% | [2] 10.2% | [3] -14.8% | [4] 28.4% | [5] 13.1% | [6] 14.9%

Cc1cccc(C)c1N1C(=O)C(=O)C(c2nc3ccccc3s2)C(=Nc2cccc3c(=O)[nH][nH]c(=O)c23)C1=O (stereo unspecified)
inactive: [1] 30.5% | [2] 13.9% | [3] 17.6% | [4] 23.2% | [5] 0.95% | [6] 23.7%

COc1ccccc1NC(=S)N/C=C(\C#N)c1nc2ccccc2s1
inactive: [1] -28.4% | [2] 5.95% | [3] -8.9% | [4] 3.45% | [5] 2.3% | [6] -3%

Cn1c(NCCN2CCCCC2)c(C(=O)/C=C/c2ccccc2)c(=O)n(C)c1=O
inactive: [1] 15.3% | [2] 19.4% | [3] 8.65% | [4] 17.6% | [5] -1.5% | [6] 20.8%

Cn1ncc2c(Nc3cc(Cl)ccc3Cl)ncnc21
inactive: [1] -3.05% | [2] -1.9% | [3] 4.35% | [4] -52.8% | [5] 3.7% | [6] -1.95%

CN(C)Cc1c(-c2ccccc2)c(-c2ccccc2)c2ccccn12
inactive: [1] -7.15% | [2] -21.8% | [3] 14.1% | [4] 2.8% | [5] 0.75% | [6] 9.6%

NC(=O)c1ncn2c(=O)n(CCCl)nnc12
inactive: [1] -17.2% | [2] -9.4% | [3] 1.4% | [4] 19.5% | [5] -4.15% | [6] -47.2%

CCOC(=O)C(F)(F)C(F)(F)C(F)(F)F
inactive: [1] 5.45% | [2] -16.4% | [3] 9.1% | [4] 10.9% | [5] -5.55% | [6] 11.8%

O=C(O)c1cc(O)c(O)c(Cl)c1
inactive: [1] 10.3% | [2] 6.15% | [3] 4.1% | [4] -9% | [5] 6.6% | [6] 5.05%

O=C1/C(=C\c2ccccc2)Cc2cc3c(cc21)OCO3
inactive: [1] 6.1% | [2] 1.85% | [3] -3.55% | [4] -15.9% | [5] 8.95% | [6] -6.45%

CCCCSc1nc(NCC)nc(NCC)n1
inactive: [1] 63.6% | [2] 38.9% | [3] 67% | [4] 27.1% | [5] 40.5% | [6] 41.9%

O=C(Nc1ccc([N+](=O)[O-])cc1)OC1CCS(=O)(=O)C1 (stereo unspecified)
inactive: [1] -0.2% | [2] 6.15% | [3] -3.65% | [4] 13.7% | [5] 8.6% | [6] -1.65%

CCN(CC)CCn1ncc2ccc3c(c(=O)c4cccnc4n3CCN(CC)CC)c21
inactive: [1] 9% | [2] 16.8% | [3] 13.2% | [4] 27.8% | [5] 11.6% | [6] 10.9%

CCOC(=O)C(NC(=O)c1cccc(Cl)c1)(N1CCN(c2cc3c(cc2F)c(=O)c(C(=O)O)cn3CC)CC1)C(F)(F)F (stereo unspecified)
inactive: [1] -7.7% | [2] -39.5% | [3] -18.3% | [4] 4.45% | [5] -16.8% | [6] -23.6%

c1ccc(C(SN=C2CCCCC2)(c2ccccc2)c2ccccc2)cc1
inactive: [1] -4.35% | [2] -2.6% | [3] -25.6% | [4] 10.9% | [5] -1.2% | [6] -13.1%

CCOC(=O)c1[nH]n(-c2ccccc2)c(=O)c1C=NC(=S)c1cccnc1
inactive: [1] -12.3% | [2] 2.1% | [3] -29.2% | [4] 20.2% | [5] -24.9% | [6] -16.5%

c1ccc2c(c1)C1C3c4ccccc4C1C1C2C31
inactive: [1] 5.1% | [2] 12.1% | [3] -0.1% | [4] 2.6% | [5] 3.5% | [6] -2.8%

CC1CC(c2ccccc2)S(=O)(=O)O1 (stereo unspecified)
inactive: [1] -5.9% | [2] -4.3% | [3] -3.7% | [4] -12.2% | [5] 35% | [6] -9.95%

O=[N+]([O-])c1ccc(N=N/C(Cc2ccccc2)=N\Nc2ccccc2)cc1
inactive: [1] 31.4% | [2] 12.9% | [3] -0.2% | [4] 22.6% | [5] -10.4% | [6] 4.65%

c1ccc(C23c4ccccc4C2c2ccccc23)cc1 (stereo unspecified)
inactive: [1] 14.3% | [2] 11.9% | [3] 22.2% | [4] 10.2% | [5] 18.3% | [6] 13.9%

C#CCN(CC#C)C(=O)C(=O)c1c[nH]c2ccc(OC)cc12
inactive: [1] 41.2% | [2] 0.9% | [3] 56.8% | [4] 44.5% | [5] 52.4% | [6] 51%

CCC/C(=N/O)C(=O)OCC
inactive: [1] -3.4% | [2] 14.9% | [3] 6.4% | [4] 6.25% | [5] 4.4% | [6] -4.6%

Cc1cc(S(=O)(=O)Nc2nc(N)nc(N3CCCCC3)n2)c(S)cc1Cl
inactive: [1] -0.3% | [2] -11.7% | [3] -13% | [4] -7.15% | [5] -5.2% | [6] 5.35%

CCOC(=O)c1c(C)c(C(C)=O)c2ccccn12
inactive: [1] -18.2% | [2] -17.4% | [3] -19.9% | [4] -26.6% | [5] 5.4% | [6] -2.7%

CCCCNC(=O)c1ccccc1N
inactive: [1] -20.2% | [2] -6.15% | [3] -30.7% | [4] -8% | [5] -16% | [6] -22.4%

COc1cc(N)c2c(c1)SC(c1ccccc1)C(=O)N2 (stereo unspecified)
inactive: [1] -23.6% | [2] 4.25% | [3] 1% | [4] 14.1% | [5] 32.6% | [6] 15.7%

CN(C)CCCOc1nc2c(c(=O)n(C)c(=O)n2C)n1C (tested in a mixture with another compound)
inactive: [1] 0.9% | [2] 8.9% | [3] -19.9% | [4] -9.35% | [5] -18.9% | [6] -7.15%

CC(CO)NCc1ccccc1 (stereo unspecified)
inactive: [1] -18.2% | [2] -14.9% | [3] -1.95% | [4] 3.95% | [5] -29.6% | [6] 3.95%

OC(c1ccccc1)C(CN1CCCCC1)c1ccccc1 (stereo unspecified)
inactive: [1] 3.9% | [2] 2.55% | [3] 24.9% | [4] -11.8% | [5] 4.95% | [6] 15.4%

CCOc1ccccc1NC(=O)C(=O)C(c1ccccc1)S(=O)(=O)Cc1ccccc1 (stereo unspecified)
inactive: [1] -1% | [2] -12.5% | [3] -10.1% | [4] 5.45% | [5] -7.35% | [6] -1.5%

NCCCCC(N)C(=O)NCCNc1ccc(NCCNC(=O)C(N)CCCCN)c2c1C(=O)c1ccccc1C2=O (stereo unspecified)
inactive: [1] 11.5% | [2] 7.4% | [3] 1.45% | [4] -4.85% | [5] -21.5% | [6] -19.1%

O=C1c2ccccc2OCC1CS(=O)(=O)CC1COc2ccccc2C1=O (stereo unspecified)
inactive: [1] -9.5% | [2] 9.7% | [3] -5.45% | [4] 16.2% | [5] -0.5% | [6] 7.4%

O=[N+]([O-])c1ccc(-c2ccc(-c3ccccc3)cc2)cc1
inactive: [1] -1.8% | [2] -12.7% | [3] 5.35% | [4] -15.4% | [5] -10.7% | [6] -3.6%

CC(C)(c1ccc(C(=O)O)cc1)c1ccc(C(=O)O)cc1
inactive: [1] -1.65% | [2] 5.05% | [3] -1.1% | [4] -5.7% | [5] -14.5% | [6] -9.15%

CC(C)c1ccc(C(=O)OCC2CCCO2)cc1 (stereo unspecified)
inactive: [1] 7.95% | [2] 13.1% | [3] 6.5% | [4] -13.7% | [5] -5.3% | [6] 3.65%

Cc1ccc(C(=O)Nc2ccc(CP(=O)(O)O)cc2CP(=O)(O)O)cc1NC(=O)Nc1cc(C(=O)Nc2ccc(CP(=O)(O)O)cc2CP(=O)(O)O)ccc1C
inactive: [1] -10.8% | [2] -5.45% | [3] -12.1% | [4] -0.25% | [5] 0.4% | [6] 9.65%

CCCCCCn1c(=O)cc2n(c1=O)CCC2
inactive: [1] 30% | [2] 11.3% | [3] 22.1% | [4] 11.1% | [5] 3.5% | [6] -3.4%

COC(=O)NCCCCl
inactive: [1] 5.25% | [2] -10.7% | [3] 3.5% | [4] -14.2% | [5] -0.3% | [6] 3.15%

CCOC(=O)C1=C(C(C)=O)C(c2cccc([N+](=O)[O-])c2)C(C(C)=O)=C(C(=O)OCC)N1
inactive: [1] -1.8% | [2] 4.05% | [3] -8.8% | [4] -2.8% | [5] -13.6% | [6] 7.25%

NC(=O)N=Nc1ccc(Br)cc1
inactive: [1] 9.8% | [2] 7.05% | [3] -7.85% | [4] -11.7% | [5] -3.55% | [6] 18.3%
